OvCa metastasis: inhibitors of ovarian cancer cell adhesion and invasion in omental model; SKOV3ip1-GFP adhesion/invasion on 3D omental model, fluorescence; Potency, µM (highest dose often 45.8 µM), inactives show at the top dose activity change, negative = inhibition, usual class: inhibitors; 0.1% of 46,000 active;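 also: plate controls were DMSO wells for no effect and tomatine positive control wells for full effect; nearly all actives have a fitted effect of over 65% in size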
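A 3D layer of primary human omental fibroblasts, mesothelial cells, fibronectin and collagen I, grown 48 hr, received SKOV3ip1-GFP cells in serum-free medium plus compounds at 0.36-46 umol/L. After 2 hr RT and 16 hr 37 C, fixed adherent GFP cells were counted; normalized to DMSO and tomatine.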
S16 viability: toxic to S16 Pmp22-F2sN Schwann cells; S16 Pmp22-F2sN Schwann cells viability, CellTiter-Glo, 24 h; Potency, µM (titrated, usually from 57.5 µM), for the others: at the top dose activity change, negative = cytotoxicity, most hits filed as cytotoxic; 0.48% of 43,000 active; also: % is scaled to controls: 0 for no effect and ±100 for the full control effect; nearly all actives have a fitted effect of over 65% in size
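Viability was measured by CellTiter-Glo luminescence (15 min, room temperature). This followed 24 h at 37 °C of compound exposure (23 nL pin transfer) in S16 Pmp22-F2sN Schwann cells, 500-1,000 per well.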
mTORC1 inh: inhibitors of mTORC1 signaling in Tsc2-/- p53-/- MEF cells | Tsc2-/- p53-/- MEF, phospho-rpS6 immunofluorescence/PI, 24 h | Potency, µM (top dose mostly 38.3 µM), for inactives: top-dose activity change, negative = inhibition, hits mostly inhibitors | 0.78% of 44,000 active | AID 493208;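 also: plate controls were DMSO for no effect and rapamycin for full effect; nearly all actives have a fitted effect of over 50% in size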
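Immunofluorescence of rpS6 phosphorylation in Tsc2-/-, p53-/- MEFs after 24 h compound exposure, normalized to propidium iodide signal. Activity is expressed as % positive cells, thresholded with 7.5 nM rapamycin.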
GALC G270D up: galactocerebrosidase G270D activity enhancement, cell-based; P54803; 145M-Twi-hGALC-G270D cells (Twitcher mouse brain line with human GALC G270D), HMU-beta-Gal fluorescence, 48 h; AID 1159614; Potency, µM (highest dose often 57.5 µM), hits mostly activators; 0.1% of 45,000 active; also: 0% is about no effect; nearly all actives have a fitted effect of over 65% in size
Target sequence (P54803 whole entry G286D): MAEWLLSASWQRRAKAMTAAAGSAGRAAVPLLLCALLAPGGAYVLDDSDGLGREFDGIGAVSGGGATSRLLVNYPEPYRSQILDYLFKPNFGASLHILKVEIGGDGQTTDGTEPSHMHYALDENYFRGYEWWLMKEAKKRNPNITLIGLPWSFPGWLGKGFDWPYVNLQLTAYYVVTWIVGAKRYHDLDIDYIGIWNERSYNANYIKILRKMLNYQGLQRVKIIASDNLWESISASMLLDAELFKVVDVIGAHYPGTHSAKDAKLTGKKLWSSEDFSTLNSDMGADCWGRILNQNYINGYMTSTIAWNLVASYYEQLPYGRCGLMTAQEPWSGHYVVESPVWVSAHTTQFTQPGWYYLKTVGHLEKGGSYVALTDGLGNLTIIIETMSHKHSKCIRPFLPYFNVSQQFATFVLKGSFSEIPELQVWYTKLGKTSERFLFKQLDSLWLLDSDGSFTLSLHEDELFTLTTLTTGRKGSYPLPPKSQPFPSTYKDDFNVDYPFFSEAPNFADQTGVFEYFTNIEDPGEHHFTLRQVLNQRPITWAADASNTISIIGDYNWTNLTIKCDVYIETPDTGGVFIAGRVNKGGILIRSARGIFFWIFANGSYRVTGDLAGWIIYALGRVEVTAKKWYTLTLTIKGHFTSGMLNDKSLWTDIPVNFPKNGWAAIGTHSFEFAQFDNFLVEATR
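Live 145M-Twi cells (Twitcher mouse brain-derived, GALC-null) stably expressing human GALC-G270D, with a wild-type GALC line, were compound-treated. Residual GALC activity was then read as fluorescence from 0.1 mM final HMU-β-gal at pH 5.2; higher signal means activation.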
PMP22 txn prim: modulators of PMP22 gene transcription in S16 Schwann cells; S16 Pmp22-F2sN Schwann cells (luciferase reporters placed in the Pmp22 gene), FLuc/NLuc coincidence luminescence, 24 h; Potency, µM (titrated, usually from 57.5 µM), for inactives: top-dose activity change, negative = inhibition, usual class: inhibitors; 2% of 43,000 active; AID 1508649; active = clear falling dose curves in both reporters; inconclusive = both reporters move, but less clearly or upward; inactive = either reporter flat; the % is the NLuc reporter signal; also: % is scaled to controls: 0 for no effect and ±100 for the full control effect
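Schwann cells carrying the coincidence reporter were exposed to library compounds for 24 h at 37C, then lysed and read for FLuc and, after quenching, NLuc luminescence on a CCD imager.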
Numbers without * were called inactive; i = inactive; ? = inconclusive; · = no result shown; [ ] = dose if it differs, or a comment. In the library only some 2.6% were active in any assay of this set; here they are far more common. Unless noted, calls follow the shape of the dose curve; as a rule, active = well fitted curve in the direction sought with a large enough effect; inconclusive = small, poorly fitted or top-dose-only effect, or another doubt; inactive = no such curve, though single readings can be large; an effect the other way counts as inactive or inconclusive. Potency is read from the fitted curve at half-maximal effect.

SMILES | OvCa metastasis | S16 viability | mTORC1 inh | GALC G270D up | PMP22 txn prim
CC(=O)[C@]1(O)Cc2c(O)c3c(c(O)c2[C@@H](O[C@H]2C[C@H](N)[C@@H](O)[C@H](C)O2)C1)C(=O)c1ccccc1C3=O | 4.7% | · | · | · | ·
CC(C)c1ccc(Nc2c(-c3ccccn3)nc3ccccn23)cc1 | ? | 8.91µM* | -18.7% | i | 14.2µM*
COc1ccc(NC(=O)CSc2nc(-c3cccs3)cc(C(F)(F)F)n2)cc1Cl | i | 0.3% | -27.4% | i | ?
CCc1ccc(C(=O)c2cnc3ccc(F)cc3c2S(=O)(=O)c2ccccc2)cc1 | -10.4% | -29.9% | 11.7µM* | i | ?
CCOc1ccc(NC(=O)CN(C)S(=O)(=O)c2ccc3[nH]c4c(c3c2)CCCC4)cc1 | 5.8% | ? | -0.3% | i | 17µM*
CCOc1ccccc1Nc1nc(-c2cccc(Cl)c2)c2c(n1)-c1ccccc1OC2 | -7.7% | 3.9% | 2.93µM* | i | -10.7%
COc1ccccc1NC(=O)C1=C(C)Nc2nc(SCc3cc(C)ccc3C)nn2C1c1ccccc1 (centres undefined) | 8.0% | 10µM* | -2.7% | i | 16.8µM*
Cc1nnc(NC(=O)C(=O)c2cc(C)n(-c3ccc(C)c(C)c3)c2C)s1 | 2.1% | ? | 0.8% | i | 2.89µM*
NC(=O)Nc1cc(-c2ccc(CN3CCOCC3)cc2)sc1C(N)=O | 7.9% | · | · | · | ·
COc1ccc(S(=O)(=O)N(C(=O)c2ccncc2)c2ccc3oc(C)c(C(C)=O)c3c2)cc1 | ? | ? | 18.5µM* | i | 12.6µM*
CN(C)c1ccc(C(=O)NCCCCCCC(=O)NO)cc1 | 16.1% | · | · | · | ·
Cc1ccc(S(=O)(=O)C(CNS(=O)(=O)c2cc(F)ccc2F)c2cccs2)cc1 (centres undefined) | -4.8% | 20µM* | -0.1% | i | ?
Oc1ccc2ccccc2c1SSc1c(O)ccc2ccccc12 | 26.4µM* | · | · | · | ·
CCCN(CCC)C(=O)c1cc2c(=O)n3cccc(C)c3nc2s1 | i | ? | -1.3% | 20µM* | -34.9%
CC1CCCCN1CCCOC(=O)c1ccc(OC2CCCCC2)cc1 (centres undefined) | · | · | · | i | ·
O=c1[nH]nc(Sc2ncc([N+](=O)[O-])s2)n1-c1ccc2c(c1)OCCO2 | 14.8µM* | · | · | · | ·
CCOC(=O)N1CCN([N+]([O-])=NOc2ccc([N+](=O)[O-])cc2C#N)CC1 | 4.3% | · | · | · | ·
Cc1ccc2nc(/C(C#N)=C/c3cccc(Br)c3)[nH]c2c1 | -1.4% | ? | 18.5µM* | i | ?
Cc1cccc(NC(=O)c2sc3nc4c(cc3c2N)CN(Cc2ccccc2)CC4)c1 | -19.5% | ? | -6.5% | i | ?
O=S(=O)(c1ccc(Br)cc1)c1nc(-c2cccs2)oc1SCc1ccc(F)cc1 | 0.2% | -6.4% | 4.5% | i | ?
CS(=O)(=O)c1oc(-c2ccc(F)cc2)nc1S(=O)(=O)c1ccc(Cl)cc1 | i | 5.62µM* | ? | i | 4.47µM*
CCN1CCc2nc3sc(C(=O)Nc4cccc(Cl)c4C)c(N)c3cc2C1 | -5.5% | ? | ? | i | 12.1µM*
CC(C)(N)C(=O)N[C@H](COCc1ccccc1)C(=O)N1CCC2(CC1)CN(S(C)(=O)=O)c1ccccc12 | 24.4% | · | · | · | ·
CCn1c(=NC(=O)c2ccc3c(c2)OCCO3)sc2c(C)ccc(OC)c21 | i | 2.4% | -18.6% | i | 9.17µM*
Cc1cnn(C)c1C(=O)Nc1cc(Nc2ccc3c(C=Cc4ccccn4)n[nH]c3c2)ccc1F | 12.9% | · | · | · | ·
SMILES | OvCa metastasis | S16 viability | mTORC1 inh | GALC G270D up | PMP22 txn prim
CCc1ccc(C2CC(=O)c3c([nH]c(C(=O)OCCOc4ccccc4)c3C)C2)cc1 (centres undefined) | ? | ? | 5.21µM* | i | 15µM*
CCOc1ccc(C2CC(=O)c3c([nH]c(C(=O)OC4CCC(C)CC4)c3C)C2)cc1 (centres undefined) | 24.7% | 4.2% | -13.1% | i | -6.8%
CCOC(=O)c1cc2c(=O)n3ccccc3nc2n(Cc2ccco2)c1=NC(=O)c1c(F)cccc1Cl | -16.0% | ? | -20.8% | i | 15µM*
Cc1csc(-c2nnc(Nc3ccc(Oc4ncccc4-c4ccnc(N)n4)cc3)c3ccccc23)c1 | 26.0% | · | · | · | ·
COC(=O)c1ccccc1NC(=O)CSc1nc(-c2ccccc2)cc(C(F)(F)F)n1 | -10.9% | -2.2% | -3.5% | 10µM* | -12.9%
CCN1CCN(c2cc(C)c3cc(NC(=O)c4cccc(Cl)c4)ccc3n2)CC1 | -27.6% | ? | 11.7µM* | i | ?
O=C(c1ccc(C=Cc2n[nH]c3ccccc23)cc1)N1CCNCC1 | 6.6% | · | · | · | ·
CCOc1ccccc1NC(=O)c1c(NCc2ccc(C)o2)sc2c1CCC(C)C2 (centres undefined) | ? | 13.2% | -9.7% | i | 2.4%
CN(C)C(=O)c1ccc(S(=O)(=O)c2ccc(NC(=O)[C@@](C)(O)C(F)(F)F)c(Cl)c2)cc1 | -11.7% | · | · | · | ·
c1ccc2c(-c3cnn4cc(-c5ccc(N6CCNCC6)cc5)cnc34)ccnc2c1 | 23.5µM* | · | · | · | ·
Cc1cc(Nc2ncc3c(n2)N(C)C(=O)N(c2cc(NC(=O)c4cccc(C(F)(F)F)c4)ccc2C)C3)n(C)n1 | 1.7% | · | · | · | ·
COc1ccc(S(=O)(=O)NCC(c2cccs2)S(=O)(=O)c2ccc(C)cc2)cc1F (centres undefined) | -6.6% | ? | -0.8% | i | ?
CCCCS(=O)(=O)c1oc(-c2ccc(F)cc2)nc1S(=O)(=O)c1ccccc1 | ? | 4.47µM* | 2.93µM* | i | 2.38µM*
COc1ccccc1Cn1cc(C(=O)c2ccc(Cl)cc2)c(=O)c2ccccc21 | ? | ? | 3.29µM* | i | ?
NC(=O)Nc1cc(-c2cccc(F)c2)sc1C(=O)N[C@H]1CCCNC1 | -20.6% | · | · | · | ·
O=C(Nc1nc2cccc(-c3ccc(CN4CCS(=O)(=O)CC4)cc3)n2n1)C1CC1 | 15.1% | · | · | · | ·
CCCCNC(=O)CSc1c2c(nc3ccc(Cl)cc13)CCCC2 | 3.2% | 39.8µM* | ? | i | ?
CCOc1ccc(S(=O)(=O)N(C(=O)c2ccncc2)c2ccc3oc(C)c(C(=O)OC)c3c2)cc1 | i | ? | 5.21µM* | i | ?
CCOc1ccc2oc(=O)cc(CN3CCN(c4ccccc4OC)CC3)c2c1 | -7.0% | -11.4% | -1.1% | i | ?
Cc1oc(-c2cccc(Cl)c2)nc1CN1CCC(C(=O)NCCc2ccc(Cl)cc2)CC1 | 1.9% | 21.8% | -0.5% | i | -22.0%
Cc1nnc(NC(=O)c2nc(S(=O)(=O)Cc3ccccc3)ncc2Cl)s1 | ? | 5.01µM* | ? | i | 12.9µM*
